Shown is part of a subset that was picked to be rich in hits.
LASV entry inh – blocks Lassa virus binding to or entry into cells | Potency, µM (highest dose often 37.9 µM), for inactives: at the top dose activity change, negative = inhibition, actives largely listed as inhibitors | Lassa virus pseudotype entry inhibition, cell reporter | actives 1.2% (n = 300,000); calls by dose curve; tested in HEK293 cells; also: potency is read from the fitted curve at half-maximal effect; % is scaled to controls: 0 for no effect and ±100 for the full control effect; nearly all actives have a fitted effect of over 50% in size
VACV mCherry inh – vaccinia inhibition (mCherry reporter) | actives 0.63% (n = 310,000) | Vaccinia virus mCherry reporter infection, fluorescence | Potency, µM (series often up to 36.5 µM), inactives show at the highest dose activity change, negative = inhibition, actives largely listed as inhibitors; calls by dose curve; tested in A549 cells; also: potency is read from the fitted curve at half-maximal effect; % is scaled to controls: 0 for no effect and ±100 for the full control effect; nearly all actives have a fitted effect of over 35% in size
Vaccinia Venus – inhibitors of vaccinia virus (Venus reporter); Vaccinia virus Venus reporter expression, fluorescence; Potency, µM (series often up to 36.5 µM), for the others: top-dose activity change, negative = inhibition, hits mostly inhibitors; actives 0.46% (n = 330,000); AID 720580; calls by dose curve; tested in A549 cells; also: potency is read from the fitted curve at half-maximal effect; % is scaled to controls: 0 for no effect and ±100 for the full control effect; nearly all actives have a fitted effect of over 30% in size
Shiga toxin inh – Shiga toxin inhibition; actives 9.2% (n = 290,000); inhibition, % at 38.7 µM; Vero cells, Shiga toxin protein synthesis inhibition reporter; AID 2315; in the data active = inhibition mostly above about 28%, no sharp cut-off; inactive = mostly below about 43%; also: 0% is about no effect
CHX counter – counter-screen for Shiga toxin inhibitors: cycloheximide protein synthesis inhibition; cell reporter, cycloheximide protein synthesis inhibition counterscreen; max response, %; actives 12% (n = 300,000); in the data active = max response mostly above about 13%, no sharp cut-off; inactive = mostly below about 14%; also: read at 38.3 µM for the half of the compounds with a filed dose; 0% is about no effect
MARV entry inh – blocks Marburg virus binding to or entry into cells; Potency, µM (series often up to 37.8 µM), without a hit: at the highest dose activity change, negative = inhibition, hits mostly inhibitors; Marburg virus pseudotyped entry inhibition, cell reporter; actives 1.8% (n = 300,000); calls by dose curve; tested in HEK293 cells; also: potency is read from the fitted curve at half-maximal effect; % is scaled to controls: 0 for no effect and ±100 for the full control effect
Active calls of the source: *; [ ] = remark or other dose.

`O=c1c(-c2ccc3c(c2)OCCO3)coc2cc(O)cc(O)c12` gave LASV entry inh -21.1%, Shiga toxin inh 72.7*, CHX counter 37.5* and MARV entry inh -24.5%.
Screening O=C(N/N=C/c1cc(Cl)ccc1O)c1ccc(Br)cc1 returned LASV entry inh 10µM*, VACV mCherry inh 3.16µM*, Vaccinia Venus inconclusive, Shiga toxin inh -1.9, CHX counter 12.8 and MARV entry inh inconclusive.
O=C(O)c1ccc(OCc2cn3ccccc3n2)cc1 was read as Shiga toxin inh 25.6* and CHX counter 29.3*.
Screening CCC(CC)C(=O)N1CCc2cc(OC)c(OC)cc2C1COc1ccc2c(C)cc(=O)oc2c1 (configuration not stated) returned LASV entry inh 1.0%[46.1 µM], VACV mCherry inh -8.3%, Vaccinia Venus -4.7% and MARV entry inh 13.4%[46.1 µM].
For Cc1cccc(/C=N/NC(=O)Cc2cccs2)c1 the results were LASV entry inh 11.2%[46.1 µM], VACV mCherry inh -4.1%, Vaccinia Venus -16.8%, Shiga toxin inh 71.6*, CHX counter 33.1* and MARV entry inh 16.3%[46.1 µM].
`COc1cc(/C=C(\C#N)c2ccccn2)ccc1OCc1ccc(Cl)cc1` gave LASV entry inh 8.2%, VACV mCherry inh -11.7%, Vaccinia Venus -13.0%, Shiga toxin inh 37.7, CHX counter 8.5 and MARV entry inh -50.9%.
Screening CCCCCCCCCC[n+]1ccc(/C=C/c2c[nH]c3ccccc23)cc1 returned VACV mCherry inh inconclusive and Vaccinia Venus 156.6%.
Screening CCC(C)NC(=O)C1CCN(C(=O)c2cc3sccc3n2Cc2ccc(Cl)cc2)CC1 (configuration not stated) returned VACV mCherry inh -29.6%, Vaccinia Venus inconclusive and MARV entry inh inconclusive.
COCCn1c(C)cc(C(=O)CSc2nc3ccccc3c(=O)n2Cc2ccco2)c1C was read as LASV entry inh inconclusive, VACV mCherry inh inactive, Vaccinia Venus -19.3%, Shiga toxin inh 95.5*, CHX counter 22.9* and MARV entry inh inconclusive.
Screening O=C(NC1CCCCC1)c1ccc2c(c1)OCCO2 returned LASV entry inh -8.5%[46.1 µM], VACV mCherry inh -18.8%, Vaccinia Venus -9.0%, Shiga toxin inh 41.9*, CHX counter 21.5* and MARV entry inh inconclusive.
`O=C(O)/C=C/C(=O)NNC(=O)c1ccc(Cl)cc1Cl` gave LASV entry inh 13.9%, VACV mCherry inh 0.8%, Vaccinia Venus -10.0%, Shiga toxin inh 58.4*, CHX counter 27.0* and MARV entry inh 8.6%[46.1 µM].
Screening CCC(=O)NC(=S)Nc1cccc(C(C)=O)c1 returned LASV entry inh 17.5%, Vaccinia Venus 3.5%, Shiga toxin inh -3.0, CHX counter 1.1 and MARV entry inh 5.7%[46.1 µM].
Screening Cc1ccc(N2C(=O)C(CN(C)C)C2c2ccccc2)cc1 (configuration not stated) returned LASV entry inh -6.7%, Vaccinia Venus -15.7%, Shiga toxin inh -7.0, CHX counter -4.3 and MARV entry inh inconclusive.
Cc1ccc(/C=C2/SC(=O)N(CC(=O)N3CCOCC3)C2=O)s1 was read as LASV entry inh 4.8%, VACV mCherry inh inactive, Vaccinia Venus -7.4%, Shiga toxin inh 27.3, CHX counter -4.9 and MARV entry inh 3.1%.
Screening O=C1N(Cc2ccc(Br)cc2)c2cccc(Br)c2[C@@]12O[C@H](COc1ccccc1)CC1=CCCC12 (some centres not stated) returned MARV entry inh 11.3%[14.2 µM].
Screening CC(=O)Nc1ccc(NC(=O)c2ccco2)cc1 returned LASV entry inh inconclusive, Shiga toxin inh 71.2*, CHX counter 30.7* and MARV entry inh 18.5%.
For Cc1csc2nc(-c3cccc(NC(=O)C(C)C)c3)cn12 the results were LASV entry inh 5.5%[46.1 µM], VACV mCherry inh -18.3%[7.34 µM] and Vaccinia Venus -11.1%[7.34 µM].
Screening COc1cccc(C(=O)N2c3ccccc3Sc3ccccc32)c1 returned LASV entry inh inconclusive, VACV mCherry inh -11.4%, Vaccinia Venus -2.2%, Shiga toxin inh 12.9, CHX counter -1.5 and MARV entry inh inconclusive.
For CC(C)(C)OC(=O)C[C@@H]1C/C=C\C[C@@H](CC(=O)N(CCO)Cc2ccccc2)C(=O)N[C@H](C(C)(C)C)COC1=O the results were VACV mCherry inh inconclusive and Vaccinia Venus -22.0%.
For CN1CCCc2cc(/C=C/c3ccnc4ccccc34)ccc21 the results were VACV mCherry inh -9.9% and Vaccinia Venus 33.2%.
Screening c1ccc2oc(SCc3cn4ccsc4n3)nc2c1 returned LASV entry inh inconclusive, VACV mCherry inh -4.9%, Vaccinia Venus -1.7%, Shiga toxin inh 119.2*, CHX counter 50.4* and MARV entry inh -2.5%.
Screening NC(=S)N/N=C/c1ccc(-c2ccc(Cl)c(Cl)c2)o1 returned LASV entry inh -6.6%, Vaccinia Venus inconclusive, Shiga toxin inh 32.9, CHX counter 20.0* and MARV entry inh -5.6%.
`Cc1ccc(SC2CCN(C(=O)C3CCC(=O)N(C4CC4)C3)CC2)cc1` (configuration not stated) gave Shiga toxin inh 49.5* and CHX counter 27.3.
Screening O=C(CS(=O)(=O)c1ccccc1)Nc1ncc([N+](=O)[O-])s1 returned LASV entry inh 2.4%, VACV mCherry inh -12.3%, Vaccinia Venus -13.1%, Shiga toxin inh -6.3, CHX counter -3.5 and MARV entry inh 0.8%[46.1 µM].
Screening COc1ccc(NC(=O)CSc2oc(-c3ccco3)nc2S(=O)(=O)c2ccccc2)c(OC)c1 returned LASV entry inh -3.2%[46.1 µM], VACV mCherry inh -16.0%, Vaccinia Venus -7.1% and MARV entry inh -17.2%[46.1 µM].
Screening COCCCN1CN=C(Nc2nc3ccccc3o2)NC1 returned LASV entry inh 14.8%, VACV mCherry inh -11.5%, Vaccinia Venus 9.6%, Shiga toxin inh 60.6*, CHX counter 40.0* and MARV entry inh 1.3%.
For O=C(O)C(C(O)c1ccccc1)[n+]1ccccc1 (configuration not stated) the results were VACV mCherry inh -14.7% and Vaccinia Venus -2.0%.
O=C(O)C1CCN(C(=O)c2ccco2)CC1 was read as LASV entry inh -2.9%[46.1 µM], VACV mCherry inh -22.3%, Vaccinia Venus -13.4%, Shiga toxin inh 7.0, CHX counter -4.1 and MARV entry inh inconclusive.
Screening CCCN(CCC)C(=O)CSc1nnc2cc(C)c3ccccc3n12 returned LASV entry inh 13.0%[46.1 µM], VACV mCherry inh -3.1%, Vaccinia Venus -1.5% and MARV entry inh -23.7%[46.1 µM].
Screening O=C(Nc1ccc(CN2CCCCC2)cc1)c1ccc(Br)o1 returned LASV entry inh 0.1%, Vaccinia Venus -15.5%, Shiga toxin inh 79.4*, CHX counter 30.8* and MARV entry inh -3.7%.
O=C(OCC(=O)N1CCc2ccccc21)c1c2c(nc3ccccc13)CCCCC2 was read as LASV entry inh inconclusive, VACV mCherry inh -4.0%, Vaccinia Venus -7.0%, Shiga toxin inh active, CHX counter 19.9* and MARV entry inh inconclusive.
COc1ccc(Cn2nnc(C(=O)Nc3cc(OC)ccc3OC)c2N)cc1 was read as LASV entry inh 11.4%[46.1 µM], VACV mCherry inh -27.6%, Vaccinia Venus -7.1% and MARV entry inh -7.7%[46.1 µM].
`S=c1sc2c(Cl)ncnc2n1-c1ccccc1` gave LASV entry inh 23.1µM*, Shiga toxin inh -26.5, CHX counter -0.9 and MARV entry inh 23.1µM*.
